KCNQ2 pot: potentiators of rat KCNQ2 potassium channel | CHO-K1 KCNQ2, FluxOR thallium flux fluorescence; stronger effect = higher value | AID 2239, 2010 | B-score at 10 µM | 0.54% of 310,000 active;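 active = fluorescence ratio B-score at least 3 SD of library B-scores, with initial fluorescence B-score within 3 of them, cut at about 5.3 in these data; same plate scores as AID 2156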;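 also: B-score of peak minus minimum over baseline fluorescence ratio after K+ and Tl+ stimulus; positive B-score means potentiation of KCNQ2 with more thallium influx and brighter signal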
KCNQ2 block: rat KCNQ2 potassium channel inhibitors, primary screen, cell-based, CHO-K1, FluxOR thallium flux, B-score | 20 min; stronger effect = lower value | B-score at 10 µM | 1.1% of 310,000 active;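 active = fluorescence ratio B-score at most minus 3 library SDs, with starting brightness B-score within 2 library SDs, cut at about -5.5 in these data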
Large screens that a line does not name were inactive. Compounds with a hit are over-represented: about 1.6% of the library has one in this group of screens.

COc1ccc(CCNC(=O)C2Cc3ccccc3C(=O)O2)cc1 (centres undefined)	none (no result: KCNQ2 pot)
O=C(CNS(=O)(=O)c1cccc2nsnc12)NCCc1ccccc1	none (no result: KCNQ2 pot)
O=C(Nc1cccc(Cl)c1)N(CCN1CCOCC1)Cc1ccccc1F	none (no result: KCNQ2 pot)
CCn1c(SCc2c(Cl)cccc2Cl)nc2nc3c(cc2c1=O)CCCC3	KCNQ2 block -6.7
O=C1CCN(Cc2cccnc2)CCN1[C@H](CO)Cc1ccccc1	none
O=C(NC1CCCCC1)C(c1cccs1)N(C(=O)Cc1c[nH]c2ccccc12)c1ccc(F)cc1 (centres undefined)	KCNQ2 block -6.76
Cc1cc(C)c(S(=O)(=O)N(C)CC(=O)N2CCCCC2)c(C)c1	none (no result: KCNQ2 pot)
Cc1nc(N2CCC(C)CC2)c2oc3ccccc3c2n1	none (no result: KCNQ2 pot)
CC(C)Cn1c(-c2cc(Br)ccc2F)nc2c1c(=O)[nH]c(=O)n2CC(C)C	KCNQ2 block -6.5
O=C(CN(c1cccc(Cl)c1)S(=O)(=O)c1ccc(Cl)cc1)N1CCc2ccccc2C1	KCNQ2 block -6.5
Cc1cc(C)n(-c2nc3ccccc3nc2N2CCC(C)CC2)n1	KCNQ2 block -6.8
CCc1nnc(NC(=O)CC23CC4CC(CC(Br)(C4)C2)C3)s1	none (no result: KCNQ2 pot)
COC(=O)C1=C(C)N(c2cccc(OC)c2)C(=O)/C1=C\c1ccco1	KCNQ2 block -6.15
COc1ccccc1C1CCN(C(=O)c2ccc(Cl)cc2)CC1	none (no result: KCNQ2 pot)
CC1(c2ccccc2)NC(=O)N(CC(=O)N2CCN(S(=O)(=O)c3cccs3)CC2)C1=O (centres undefined)	none
NC(=O)CSc1nccn1Cc1ccccc1	none
Oc1ccc(N=Nc2ccccc2-c2nn[nH]n2)c(O)c1	none
O=C(CCN1CCC(c2ccccc2)C1)c1ccccc1 (centres undefined)	none (no result: KCNQ2 pot)
CCc1nc(SCC(N)=O)c2c(=O)n(C)c(=O)n(C)c2n1	none
CCNC(=O)COc1ccc(/C=N/NC(=O)c2cccnc2)cc1OC	none
CCCC1=Nc2cc(C(=O)N3CCN(c4ccccn4)CC3)ccc2Sc2ccc(C)cc21	KCNQ2 block -5.65
Cc1ccc(NC(=O)CCN2CCOCC2)cc1C	none
CCOP(=O)(OCC)C(NC(=O)Nc1ccccc1)c1ccccc1 (centres undefined)	none (no result: KCNQ2 pot)
OC(c1ccccc1)(c1ccc(F)cc1)C(c1ccccc1)N1CCOCC1 (centres undefined)	KCNQ2 block -5.7
COC(=O)c1ccccc1NC(=O)CN1CCc2ccccc2C1	KCNQ2 block -7.84
CCc1ccc(CNC(=O)CCn2ccc3cc(S(=O)(=O)N4CCCC4)ccc32)cc1	none (no result: KCNQ2 pot)
Cc1ccc(-n2c(SCC(=O)Nc3ccc4c5c(cccc35)CC4)nc(O)cc2=O)cc1	none
CCCn1nnnc1NCc1cccc(OC)c1	none (no result: KCNQ2 pot)
O=C(NCC(c1ccc(F)cc1)N1CCOCC1)c1ccc(C(=O)c2ccccc2)cc1 (centres undefined)	none
O=C1ON=C(c2ccccc2)/C1=C\c1ccco1	none (no result: KCNQ2 pot)
CC1(c2nnc(Cc3ccccc3)o2)CC(c2cccc(F)c2)=NO1 (centres undefined)	none
O=C(CS(=O)(=O)c1cn(CC(=O)N2CCOCC2)c2ccccc12)Nc1ccccc1F	none (no result: KCNQ2 pot)
N#C/C(=C\c1cccnc1)C(=O)Nc1ccc(Cl)cc1	none (no result: KCNQ2 pot)
O=C1NC2(Nc3ccccc31)C(=O)Nc1ccccc12 (centres undefined)	none
COc1cc(N/N=C(\C)c2ccc(N)cc2)nc(-c2ccccc2)n1	KCNQ2 block -6.8
COc1cc(Cl)c(C)cc1NC(=O)CSc1sc2c(O)cc(=O)[nH]c2c1C#N	none
COc1ccc(N2CCN(C(=O)c3cccc(Br)c3)CC2)c([N+](=O)[O-])c1	none
Cc1cc(OCC(=O)N2CCc3ccccc3C2)c2c(-c3ccccc3)cc(=O)oc2c1	KCNQ2 block -7.5
O=C(NC1CCC(C(=O)O)CC1)OCc1ccccc1 (centres undefined)	none
Cc1cccc(N(Cc2ccccc2)C(=O)c2cc(S(=O)(=O)N3CCOCC3)ccc2Cl)c1	none
CCC(C)NC(=O)NCc1ccccc1F (centres undefined)	none (no result: KCNQ2 pot)
C(=N\Nc1nc(N2CCCCCC2)nc(N2CCCCCC2)n1)/c1ccccc1	KCNQ2 block -5.8
CSCC[C@H](NC(=O)Cc1ccc(Cl)cc1)C(=O)N1CCC2(CC1)NCCc1[nH]cnc12	none
COc1ccccc1N(Cc1ccccc1)S(=O)(=O)c1cccc(C(=O)Nc2cccc(C)n2)c1	KCNQ2 block -6.4
CCc1ccc(NC(=S)N(CCCN2CCOCC2)Cc2ccco2)cc1	KCNQ2 pot 6.6
Cc1ccc(S(=O)(=O)N(CC(=O)N2CCC(C)CC2)c2cccc(C)c2)cc1	KCNQ2 block -6.2
CCOC(=O)Cn1nc(C)n(-c2ccc(F)cc2)c1=O	none (no result: KCNQ2 pot)
O=C(CN(Cc1ccc(F)cc1)C(=O)CCC(=O)Nc1nccs1)NCc1ccc(F)cc1	none (no result: KCNQ2 pot)
Cc1ccc(S(=O)(=O)NC(CC(C)C)C(=O)Oc2ccc3c4c(c(=O)oc3c2)CCC4)cc1 (centres undefined)	KCNQ2 block -7.9
Cn1cc(CC(=O)NC2CCCCC2)c2ccccc21	KCNQ2 pot 5.4
CC1(C)C(C=C(Cl)Cl)C1C(=O)N1CCN(c2ccccc2)CC1 (centres undefined)	KCNQ2 block -5.68
COc1ccc(N2CC(NS(=O)(=O)c3cccs3)CC2=O)cc1 (centres undefined)	none
COc1ccccc1C(=O)NC(=O)COC(=O)c1ccc(C)o1	none
CCCCc1ncc(CN2CCC(n3nccc3NC(=O)C(OC)c3ccccc3)CC2)[nH]1 (centres undefined)	none
Cc1cc(C(=O)OC(C(=O)Nc2ccc(C)c(Cl)c2)c2ccccc2)c(C)o1 (centres undefined)	KCNQ2 block -5.77
CCCC1S/C(=N/N=C/c2ccc(OC)cc2)N(Cc2ccc(OC)cc2)C1=O (centres undefined)	none (no result: KCNQ2 pot)
Cc1ccc2nc(-c3cccc(Br)c3)cc(C(=O)NC3=NCCS3)c2c1	KCNQ2 block -7.3
O=C(NCCc1ccc(Cl)cc1)C1COc2ccccc2O1 (centres undefined)	KCNQ2 block -6
CCCCCCCCNC1=CC(=O)CC(C)(C)C1	none (no result: KCNQ2 pot)
CC[C@@]12C(=O)N(c3cccc(F)c3)C(=O)N1[C@H](c1ccc(Cl)cc1)[C@@H]1C(=O)N(C3CCCCC3)C(=O)[C@@H]12	none
CC(C)(C)c1ccc(C(=O)Nc2ccc(O)c3c(=O)cc(-c4ccccc4Cl)oc23)cc1	KCNQ2 block -7
O=C(CNC(=O)c1ccc(Br)o1)NNC(=O)c1ccccc1O	none (no result: KCNQ2 pot)
O=C(CNC(=O)c1ccc(Cl)c([N+](=O)[O-])c1)OC1CCCCC1=O (centres undefined)	none (no result: KCNQ2 pot)
O=C(COc1ccc(Br)cc1)N1CCC(c2ccccc2)C1 (centres undefined)	KCNQ2 block -5.6
CCOC(=O)C1(CCc2ccccc2)CCN(Cc2ccc(C(=O)OC)cc2)CC1	KCNQ2 block -5.65
CCN1C(=NCC(C)C)N[C@@H](c2cccc(F)c2)C(C(=O)OC)=C1C	none (no result: KCNQ2 pot)
O=C(NC1CCCCC1)C(c1ccccc1)N(Cc1cccnc1)C(=O)c1csnn1 (centres undefined)	none (no result: KCNQ2 pot)
c1ccc(-c2ccc3c(c2)c2c4n3CCN=C4CCC2)cc1	KCNQ2 block -7.5
COc1ccc(NC(=O)CC2CCCC2)cc1OC	none (no result: KCNQ2 pot)
CCOC(=O)/C=C1/N(C)c2ccccc2C1(C)C	none
O=C(CO/N=C/c1ccccc1OC(F)F)N1CCc2ccccc21	none (no result: KCNQ2 pot)

From PubChem BioAssay
